Test results: article PMC5540273 (PLoS ONE, 2017)

Legend:
Details in all cases: concentration: 1 μM, replicates: in singlicate; n = 1
SBK1 = test system: SBK1
SGK2 = test system: SGK2
SGK3 = test system: SGK3
SGK = test system: SGK
SIK2 = test system: SIK2
SIK = test system: SIK
SLK = test system: SLK
SNARK = test system: T1, SNARK
T1 construct: gene NUAK2

SNRK = test system: SNRK
SRC = test system: SRC
SRMS = test system: SRMS
SRPK1 = test system: SRPK1
SRPK2 = test system: SRPK2
SRPK3 = test system: SRPK3
STK16 = test system: STK16
STK33 = test system: STK33
STK35 = test system: STK35
STK36 = test system: STK36
STK39 = test system: STK39
SYK = test system: SYK
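Further: KINOMEscan kinase panel screen.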

Row | SMILES | %Inh (SBK1) | %Inh (SGK2) | %Inh (SGK3) | %Inh (SGK) | %Inh (SIK2) | %Inh (SIK) | %Inh (SLK) | %Inh (SNARK) | %Inh (SNRK) | %Inh (SRC) | %Inh (SRMS) | %Inh (SRPK1) | %Inh (SRPK2) | %Inh (SRPK3) | %Inh (STK16) | %Inh (STK33) | %Inh (STK35) | %Inh (STK36) | %Inh (STK39) | %Inh (SYK)
1 | Clc1ccc(-c2cc(-c3c[nH]nc3-c3ccccn3)ccn2)cc1 [GW681251] | 4% | 0% | 6% | 0% | 0% | 0% | 10% | 0% | 0% | 0% | 0% | 0% | 0% | 0% | 19% | 0% | 0% | 0% | 1% | 22%
2 | CC(C)(C)c1ccc(-n2cnc3c(N)ncnc32)cc1 [SKF-97263] | 11% | 0% | 15% | 2% | 7% | 0% | 13% | 18% | 0% | 1% | 14% | 29% | 0% | 31% | 0% | 0% | 11% | 11% | 0% | 0%
3 | O=C(Nc1n[nH]c2nc(-c3ccco3)c(Br)cc12)c1ccc(CN2CCCC2)cc1.O=C(O)[C@H](O)[C@@H](O)C(=O)O [SB-742352] | 12% | 1% | 0% | 17% | 3% | 0% | 25% | 0% | 0% | 22% | 0% | 2% | 0% | 26% | 0% | 0% | 26% | 54% | 0% | 10%
4 | Cc1cccc(-c2nc(Nc3ccc4[nH]nnc4c3)c3ccccc3n2)n1 [GW867587] | 0% | 0% | 0% | 0% | 0% | 0% | 0% | 0% | 0% | 26% | 10% | 0% | 0% | 7% | 0% | 0% | 0% | 0% | 0% | 0%
5 | Fc1ccc(-c2ncn(CCCNCc3ccccc3)c2-c2ccncc2)cc1 | 0% | 19% | 0% | 30% | 0% | 9% | 35% | 5% | 5% | 24% | 0% | 31% | 4% | 23% | 0% | 0% | 0% | 20% | 0% | 23%
6 | CCn1c(-c2ccncc2)nc2cnccc21 [SB-735216] | 20% | 19% | 28% | 5% | 0% | 19% | 8% | 21% | 17% | 0% | 16% | 0% | 24% | 50% | 0% | 0% | 0% | 19% | 6% | 15%
7 | Clc1cc(Nc2ncnc3cc[nH]c23)ccc1OCc1ccccn1 | 41% | 24% | 28% | 31% | 8% | 16% | 21% | 27% | 26% | 15% | 0% | 0% | 0% | 19% | 35% | 9% | 0% | 12% | 8% | 8%
8 | NC(=O)c1sc(-n2cnc3ccccc32)cc1OCc1ccccc1F [GSK1024306] | 21% | 0% | 0% | 4% | 0% | 4% | 63% | 29% | 0% | 14% | 0% | 50% | 0% | 16% | 0% | 0% | 0% | 0% | 4% | 7%
9 | COC(=O)c1c(-c2ccccc2)c2cc(Cl)ccc2c(=O)n1Cc1ccc(S(C)(=O)=O)cc1 | 0% | 0% | 9% | 0% | 9% | 2% | 19% | 18% | 0% | 23% | 0% | 10% | 6% | 0% | 0% | 0% | 15% | 15% | 0% | 3%
10 | Cn1ccc2ncnc(Nc3ccc(Oc4cccc(Cl)c4)c(Cl)c3)c21 | 15% | 11% | 10% | 0% | 0% | 37% | 33% | 13% | 0% | 12% | 0% | 20% | 0% | 0% | 0% | 26% | 0% | 6% | 0% | 4%
11 | Cl.c1ccc(Cn2ccc3cc(Nc4ncnc5ccccc45)ccc32)cc1 [GW275568] | 0% | 0% | 46% | 0% | 2% | 0% | 32% | 35% | 14% | 4% | 15% | 11% | 0% | 0% | 19% | 0% | 0% | 20% | 18% | 26%
12 | Cn1ccc2ncnc(Oc3ccc(NC(=O)Nc4cccnc4)c(Cl)c3)c21 | 0% | 8% | 0% | 3% | 0% | 19% | 9% | 0% | 0% | 16% | 0% | 12% | 0% | 0% | 3% | 0% | 6% | 13% | 0% | 0%
13 | CCc1nc(-c2cccc(N(C)S(=O)(=O)c3ccccc3)c2)c(-c2ccnc(Nc3ccc(N4CCN(C(C)=O)CC4)nc3)n2)s1 [GSK1645895] | 5% | 0% | 19% | 0% | 0% | 0% | 3% | 23% | 0% | 16% | 19% | 19% | 0% | 0% | 41% | 0% | 0% | 99.4% | 0% | 0%
14 | O=C(Nc1ccccc1F)NC1CCN(c2ccnc(Nc3ccc(F)cc3)n2)C1 (stereo not drawn) [GSK1379722] | 21% | 0% | 0% | 0% | 0% | 0% | 5% | 0% | 0% | 0% | 0% | 0% | 0% | 3% | 0% | 0% | 0% | 0% | 29% | 10%
15 | Fc1cccc(COc2ccc(Nc3ncnc4nn5ccccc5c34)cc2Cl)c1 [GW689066] | 2% | 0% | 0% | 0% | 0% | 0% | 2% | 0% | 0% | 0% | 0% | 2% | 30% | 8% | 12% | 0% | 0% | 0% | 0% | 26%
16 | CC(C)(C)OC(=O)NC1CCCN(c2cc(-c3ccc4c(N)n[nH]c4c3)nc(N)n2)C1 (stereo not drawn) [GSK2286096] | 15% | 0% | 44% | 0% | 0% | 0% | 0% | 0% | 3% | 0% | 0% | 15% | 0% | 0% | 19% | 53% | 0% | 0% | 0% | 0%
17 | CS(=O)(=O)CCNCc1nc(-c2ccc3ncnc(Nc4ccc(OCc5cccc(F)c5)c(Cl)c4)c3c2)cs1.Cl [GW583340] | 0% | 0% | 0% | 0% | 0% | 0% | 20% | 0% | 0% | 0% | 0% | 2% | 0% | 0% | 8% | 0% | 0% | 0% | 1% | 18%
18 | CCCc1ccc(S(=O)(=O)NC2CCN(c3ccnc(Nc4ccc(OC)cc4)n3)C2)cc1 (stereo not drawn) [GSK1379737] | 100% | 6% | 0% | 0% | 0% | 0% | 15% | 0% | 0% | 0% | 0% | 28% | 28% | 0% | 1% | 0% | 0% | 15% | 17% | 18%
19 | Fc1cccc(COc2ccc(Nc3ncnc4sc(-c5ccc[nH]5)cc34)cc2Cl)c1 [GW707818] | 0% | 0% | 19% | 0% | 0% | 0% | 24% | 15% | 1% | 0% | 14% | 19% | 3% | 0% | 26% | 8% | 0% | 0% | 9% | 13%
20 | CNc1nccc(-c2c(-c3ccc(F)cc3)ncn2C2CCN(C)CC2)n1 [SB-222903] | 0% | 0% | 0% | 0% | 17% | 0% | 0% | 0% | 0% | 0% | 15% | 0% | 0% | 0% | 0% | 13% | 0% | 3% | 0% | 27%
21 | CCC(CC)(CC)n1cnc2c(N)ncnc21 [SKF-97620] | 51% | 3% | 15% | 0% | 1% | 0% | 24% | 28% | 30% | 0% | 22% | 14% | 20% | 22% | 2% | 0% | 0% | 4% | 0% | 11%
